Data: ChEMBL document CHEMBL3988442, “University of Dundee, Small-Polar-MMV Screening Library” (2021)
For some assays here: Results with a measured potency or affinity are listed apart.

Assays:
Parameters in all cases: scale not given: direction of the effect not stated beside the values
[1] = molecular target: Protein translocase subunit SecA (Escherichia coli (strain K12)) (UniProt P10408); assay: Assay to Identify E. coli SecA ATPase Inhibitors; type: functional; conditions: 30 µM
[2] = molecular target: T1, Ubiquitin-activating enzyme e1, putative (Leishmania donovani (strain BPK282A1)) (UniProt E9BSI1); assay: Leishmania donovani Ubiquitin Activating Enzyme (LdE1); type: functional; conditions: 30 µM
T1 sequence (whole entry): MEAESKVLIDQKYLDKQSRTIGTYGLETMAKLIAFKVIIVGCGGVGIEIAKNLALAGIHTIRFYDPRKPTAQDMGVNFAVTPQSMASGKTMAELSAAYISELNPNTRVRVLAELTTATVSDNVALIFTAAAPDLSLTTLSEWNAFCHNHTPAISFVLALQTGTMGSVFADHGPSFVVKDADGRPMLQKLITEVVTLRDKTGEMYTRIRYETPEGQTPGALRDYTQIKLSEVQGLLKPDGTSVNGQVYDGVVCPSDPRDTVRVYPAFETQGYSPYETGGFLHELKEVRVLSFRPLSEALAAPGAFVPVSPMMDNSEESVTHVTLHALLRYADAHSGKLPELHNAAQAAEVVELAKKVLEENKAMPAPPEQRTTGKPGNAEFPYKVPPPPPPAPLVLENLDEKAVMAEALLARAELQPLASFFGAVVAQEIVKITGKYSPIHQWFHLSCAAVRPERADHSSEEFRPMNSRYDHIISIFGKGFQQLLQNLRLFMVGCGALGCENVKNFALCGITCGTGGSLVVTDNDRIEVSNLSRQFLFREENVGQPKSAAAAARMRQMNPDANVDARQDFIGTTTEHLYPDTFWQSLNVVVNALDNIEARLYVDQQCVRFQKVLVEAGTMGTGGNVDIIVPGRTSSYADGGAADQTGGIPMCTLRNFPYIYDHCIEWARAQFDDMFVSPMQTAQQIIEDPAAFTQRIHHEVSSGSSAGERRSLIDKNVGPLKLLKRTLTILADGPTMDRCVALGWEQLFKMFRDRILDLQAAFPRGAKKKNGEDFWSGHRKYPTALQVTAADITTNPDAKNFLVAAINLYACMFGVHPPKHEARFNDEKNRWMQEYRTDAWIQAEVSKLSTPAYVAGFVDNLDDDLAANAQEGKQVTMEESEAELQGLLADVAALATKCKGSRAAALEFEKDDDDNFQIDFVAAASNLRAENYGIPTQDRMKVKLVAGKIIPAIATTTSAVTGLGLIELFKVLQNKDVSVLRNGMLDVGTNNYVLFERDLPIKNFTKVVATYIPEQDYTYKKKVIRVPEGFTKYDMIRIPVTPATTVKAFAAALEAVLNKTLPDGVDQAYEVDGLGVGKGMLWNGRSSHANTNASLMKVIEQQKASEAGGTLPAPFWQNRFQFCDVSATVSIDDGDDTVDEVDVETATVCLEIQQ

[3] = molecular target: AMP-activated protein kinase, AMPK (Homo sapiens) (UniProt P54646+O43741+P54619+Q9UGJ0+Q9Y478+Q13131+Q9UGI9); assay: AMP-dependent Kinase enzyme assay. An in vitro enzyme assay that detects ADP turnover that is directly proportional to AMPK activity. This uses naive AMPK that is activated during the assay with MK-8722; type: functional; conditions: 30 µM
[4] = molecular target: Sialic acid-binding Ig-like lectin 9 (Homo sapiens) (UniProt Q9Y336); assay: Hs-Siglec9 ALPHAscreen SOP 20170721; conditions: 10 µM
[5] = tested on: Trypanosoma cruzi; assay: Trypanosoma cruzi phosphomannomutase and mannose-1-phosphate guanylyltransferase assay; type: functional; conditions: 10 µM
[6] = molecular target: T2, Arginase-2, mitochondrial (Homo sapiens) (UniProt P78540); assay: in vitro enzyme assay to detect the production of urea directly proportional to the activity of Arginase II; type: functional; conditions: 33.3 µM; note: in the data most compounds retested in dose-response had high values
T2 sequence (whole entry): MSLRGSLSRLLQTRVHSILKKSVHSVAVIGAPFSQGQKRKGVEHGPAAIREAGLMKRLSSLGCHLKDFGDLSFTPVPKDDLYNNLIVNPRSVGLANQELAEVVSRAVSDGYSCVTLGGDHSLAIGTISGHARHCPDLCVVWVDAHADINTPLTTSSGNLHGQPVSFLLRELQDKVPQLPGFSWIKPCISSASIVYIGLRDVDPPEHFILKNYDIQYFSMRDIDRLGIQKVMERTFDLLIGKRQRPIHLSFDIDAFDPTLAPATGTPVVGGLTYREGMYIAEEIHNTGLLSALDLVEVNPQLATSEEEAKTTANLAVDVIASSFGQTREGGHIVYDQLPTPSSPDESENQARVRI

[7] = molecular target: T3, Proteasome subunit beta (Trypanosoma cruzi) (UniProt O96673); assay: Trypanosoma cruzi proteasome chymotrypsin-like activity (TcProtChymo) assay.; note: in the data most compounds retested in dose-response had high values; type: functional; conditions: 9.37 µM
T3 sequence (whole entry): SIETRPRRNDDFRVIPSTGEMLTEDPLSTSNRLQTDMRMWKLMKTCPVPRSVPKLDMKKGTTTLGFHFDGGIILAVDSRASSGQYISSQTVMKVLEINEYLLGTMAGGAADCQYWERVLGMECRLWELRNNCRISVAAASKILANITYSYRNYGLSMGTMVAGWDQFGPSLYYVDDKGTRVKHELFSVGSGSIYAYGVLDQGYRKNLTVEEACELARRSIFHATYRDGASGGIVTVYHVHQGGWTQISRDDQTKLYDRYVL

[8] = organism: Homo sapiens; assay: To identify inhibition of the IFN signalling (Jak-Stat) pathway via expression of an eGFP reporter gene under the control of an IFN-stimulated response element (ISRE) containing MxA promoter.; type: functional; conditions: 30 µM
[9] = molecular target: T4, Tyrosyl-tRNA synthetase, putative (Trypanosoma cruzi (strain CL Brener)) (UniProt Q4DSP6); assay: Trypanosoma cruzi tyrosyl tRNA synthetase (TcYRS) _High Tyrosine SOP; type: functional; conditions: 30 µM; note: in the data most compounds retested in dose-response had high values
T4 sequence (whole entry): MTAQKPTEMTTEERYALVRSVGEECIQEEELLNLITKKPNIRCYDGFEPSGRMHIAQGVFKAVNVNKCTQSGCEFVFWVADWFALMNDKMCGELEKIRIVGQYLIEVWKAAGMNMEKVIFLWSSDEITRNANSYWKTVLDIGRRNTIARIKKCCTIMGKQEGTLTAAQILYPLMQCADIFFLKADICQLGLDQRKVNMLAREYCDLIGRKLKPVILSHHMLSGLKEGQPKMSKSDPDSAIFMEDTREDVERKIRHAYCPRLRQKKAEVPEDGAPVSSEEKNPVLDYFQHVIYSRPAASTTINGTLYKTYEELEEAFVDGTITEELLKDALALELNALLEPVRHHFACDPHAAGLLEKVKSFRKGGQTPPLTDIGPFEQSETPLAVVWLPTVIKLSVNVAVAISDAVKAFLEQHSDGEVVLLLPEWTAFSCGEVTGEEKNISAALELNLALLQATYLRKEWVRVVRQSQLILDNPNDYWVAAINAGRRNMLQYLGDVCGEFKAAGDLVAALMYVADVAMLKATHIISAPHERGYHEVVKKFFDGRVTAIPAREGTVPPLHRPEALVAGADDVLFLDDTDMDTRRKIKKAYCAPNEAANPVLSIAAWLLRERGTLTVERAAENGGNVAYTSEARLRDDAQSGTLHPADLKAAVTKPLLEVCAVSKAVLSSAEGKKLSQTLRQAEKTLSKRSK

[10] = molecular target: T4, Tyrosyl-tRNA synthetase, putative (Trypanosoma cruzi (strain CL Brener)); assay: Trypanosoma cruzi tyrosyl tRNA synthetase (TcYRS) SOP; type: functional; conditions: 30 µM
[11] = molecular target: Chromo domain-containing protein 1 (Saccharomyces cerevisiae (strain ATCC 204508 / S288c) (Baker's yeast)) (UniProt P32657); assay: ScCHD-1 Enzyme Inhibition Assay; type: functional; conditions: 30 µM; note: in the data most compounds retested in dose-response had high values
Sequence of Chromo domain-containing protein 1 (Saccharomyces cerevisiae (strain ATCC 204508 / S288c) (Baker's yeast)) (P32657 whole entry, the tested form may be a part): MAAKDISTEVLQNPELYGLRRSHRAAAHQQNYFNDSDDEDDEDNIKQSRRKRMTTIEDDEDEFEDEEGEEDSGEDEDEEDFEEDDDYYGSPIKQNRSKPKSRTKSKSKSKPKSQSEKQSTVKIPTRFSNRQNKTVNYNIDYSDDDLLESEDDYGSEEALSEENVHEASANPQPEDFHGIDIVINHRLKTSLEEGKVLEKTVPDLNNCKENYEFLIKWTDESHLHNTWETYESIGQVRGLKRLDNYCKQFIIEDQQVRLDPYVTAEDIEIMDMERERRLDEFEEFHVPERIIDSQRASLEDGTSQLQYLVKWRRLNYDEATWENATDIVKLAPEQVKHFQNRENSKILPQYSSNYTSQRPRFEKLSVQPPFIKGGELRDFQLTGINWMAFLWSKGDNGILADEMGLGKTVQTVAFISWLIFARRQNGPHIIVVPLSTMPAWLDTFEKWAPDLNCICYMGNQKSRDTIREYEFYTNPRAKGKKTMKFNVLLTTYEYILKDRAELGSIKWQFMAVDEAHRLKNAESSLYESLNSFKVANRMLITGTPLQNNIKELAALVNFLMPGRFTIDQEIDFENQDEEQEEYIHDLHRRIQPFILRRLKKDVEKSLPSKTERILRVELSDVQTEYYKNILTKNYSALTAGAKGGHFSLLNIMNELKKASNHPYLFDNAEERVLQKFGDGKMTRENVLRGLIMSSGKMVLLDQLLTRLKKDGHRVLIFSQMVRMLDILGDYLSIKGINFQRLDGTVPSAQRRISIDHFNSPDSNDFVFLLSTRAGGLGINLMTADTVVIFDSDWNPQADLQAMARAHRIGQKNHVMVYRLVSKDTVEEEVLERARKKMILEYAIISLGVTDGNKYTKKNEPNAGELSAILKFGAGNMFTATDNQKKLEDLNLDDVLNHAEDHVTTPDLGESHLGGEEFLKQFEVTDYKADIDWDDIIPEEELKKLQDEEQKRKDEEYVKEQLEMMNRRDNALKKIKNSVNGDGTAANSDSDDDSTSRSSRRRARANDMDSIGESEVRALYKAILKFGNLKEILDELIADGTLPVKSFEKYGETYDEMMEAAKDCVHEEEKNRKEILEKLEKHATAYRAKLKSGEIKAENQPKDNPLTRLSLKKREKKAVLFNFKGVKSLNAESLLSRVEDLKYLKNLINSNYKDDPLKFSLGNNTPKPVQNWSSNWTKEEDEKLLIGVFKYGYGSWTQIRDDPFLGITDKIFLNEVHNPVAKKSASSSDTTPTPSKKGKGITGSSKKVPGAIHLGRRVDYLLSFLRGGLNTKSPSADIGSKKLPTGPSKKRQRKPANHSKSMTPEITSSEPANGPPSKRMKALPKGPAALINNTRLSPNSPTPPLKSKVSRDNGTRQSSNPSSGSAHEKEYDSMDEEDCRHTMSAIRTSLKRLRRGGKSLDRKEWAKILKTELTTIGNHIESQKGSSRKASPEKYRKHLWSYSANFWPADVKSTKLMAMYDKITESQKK

Sequence of Protein translocase subunit SecA (Escherichia coli (strain K12)) (P10408 whole entry): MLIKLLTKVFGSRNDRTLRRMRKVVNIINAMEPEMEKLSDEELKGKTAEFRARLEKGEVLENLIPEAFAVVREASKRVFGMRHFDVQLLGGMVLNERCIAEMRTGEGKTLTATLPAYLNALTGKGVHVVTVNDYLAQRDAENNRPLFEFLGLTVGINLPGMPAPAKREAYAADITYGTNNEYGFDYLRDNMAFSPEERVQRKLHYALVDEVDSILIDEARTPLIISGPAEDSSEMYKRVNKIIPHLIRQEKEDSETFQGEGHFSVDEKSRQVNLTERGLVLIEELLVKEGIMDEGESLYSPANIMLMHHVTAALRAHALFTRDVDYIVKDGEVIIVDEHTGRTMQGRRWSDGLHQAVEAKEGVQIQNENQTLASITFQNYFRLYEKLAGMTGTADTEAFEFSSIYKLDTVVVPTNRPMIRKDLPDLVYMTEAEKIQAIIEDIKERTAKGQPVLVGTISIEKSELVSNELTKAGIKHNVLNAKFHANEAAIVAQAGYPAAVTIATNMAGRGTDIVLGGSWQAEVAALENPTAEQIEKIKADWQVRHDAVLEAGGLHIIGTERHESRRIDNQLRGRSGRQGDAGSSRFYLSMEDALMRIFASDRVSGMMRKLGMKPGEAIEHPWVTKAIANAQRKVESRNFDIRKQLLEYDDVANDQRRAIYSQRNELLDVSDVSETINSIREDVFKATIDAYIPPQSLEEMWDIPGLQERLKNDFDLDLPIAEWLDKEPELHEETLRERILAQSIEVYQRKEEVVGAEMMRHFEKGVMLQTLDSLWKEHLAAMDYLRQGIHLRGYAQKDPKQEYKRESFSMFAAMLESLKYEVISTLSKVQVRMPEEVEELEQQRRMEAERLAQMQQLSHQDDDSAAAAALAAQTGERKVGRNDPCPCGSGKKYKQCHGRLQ
Sequence of Sialic acid-binding Ig-like lectin 9 (Homo sapiens) (Q9Y336 whole entry): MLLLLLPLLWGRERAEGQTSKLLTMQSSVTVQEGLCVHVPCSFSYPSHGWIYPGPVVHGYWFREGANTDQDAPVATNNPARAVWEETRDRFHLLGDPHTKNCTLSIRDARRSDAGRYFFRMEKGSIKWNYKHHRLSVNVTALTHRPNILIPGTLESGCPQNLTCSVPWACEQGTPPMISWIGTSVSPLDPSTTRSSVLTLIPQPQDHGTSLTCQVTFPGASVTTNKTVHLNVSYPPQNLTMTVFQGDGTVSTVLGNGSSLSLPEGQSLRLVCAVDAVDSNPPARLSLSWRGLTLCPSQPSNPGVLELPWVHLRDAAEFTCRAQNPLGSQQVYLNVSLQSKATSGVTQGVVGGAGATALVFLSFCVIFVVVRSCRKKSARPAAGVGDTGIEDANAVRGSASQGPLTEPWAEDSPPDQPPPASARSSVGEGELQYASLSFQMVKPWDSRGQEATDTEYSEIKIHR

| SMILES | Percent Effect [1] | Percent Effect [2] | Percent Effect [3] | Percent Effect [4] | Percent Effect [5] | Percent Effect [6] | Percent Effect [7] | Percent Effect [8] | Percent Effect [9] | Percent Effect [10] | Percent Effect [11] |
| --- | --- | --- | --- | --- | --- | --- | --- | --- | --- | --- | --- |
| CCCc1cc(C(=O)N(C)Cc2cccc3ncccc23)n(C)n1 | -4.03% | 15.6% | 2.46% | 20.3% | 3.25% | -19.3% | 14.6% | 36.1% | 7.53% | 18.5% | -8.05% |
| COc1ccc(C(=O)N2CCC(Nc3ccc(C)nn3)CC2)c(F)c1 | -1.36% | 1.27% | 3.77% | -1.89% | -4.21% | 2.8% | 12.7% | 25.4% | 7.29% | -2.53% | -10.7% |
| Cc1csc(C2CCCN(C(=O)c3cnc[nH]3)C2)n1 (configuration not stated) | -3.16% | 10.8% | -8.22% | 15.3% | 3.11% | -4.41% | 3.42% | 32.5% | 5.42% | 18.5% | -10.5% |
| NC(=O)C1CCN(Cn2nc(-c3ccc(F)cc3)oc2=O)CC1 | -3.92% | 2.6% | 9.43% | 0.452% | -22.7% | 4.14% | 22% | 24.3% | -1.07% | 1.24% | -2.23% |
| CC(C)Nc1ncnc2c1CCN(C(=O)Cc1ccccn1)CC2 | -6.13% | 1.33% | -12.1% | -2.69% | -6.48% | -10.4% | 10.3% | -12.6% | -2.12% | -2.56% | -11% |
| O=C(CCCOCc1ccccc1)N1CCCC1c1ccccn1 (configuration not stated) | -2.89% | 0% | -0.0464% | -0.638% | 2.55% | 7.99% | 5% | -30.4% | 0.493% | 3.8% | -2.69% |
| CCc1nc(C(=O)NCc2ccc(N3CCNC(=O)C3)c(F)c2)c[nH]1 | 2.33% | 18.9% | -4.78% | 31.7% | 4.63% | -3.81% | 20% | 13.4% | 5.82% | 12.2% | -2.24% |
| Cc1cccc(N2CCN(C(=O)CN3CCN(CCO)CC3)CC2)c1 | -7.92% | 8.22% | 2.85% | 6.75% | 3.37% | 0.798% | 3.51% | 10.3% | 9.38% | 21% | -0.672% |
| CC(C)n1c(C2CCCN(Cc3ccnn3C)C2)nc2ccccc21 (configuration not stated) | -5.27% | 5.33% | 6.84% | 4.6% | 6.5% | -1.63% | 6.78% | 18.1% | 2.13% | 14.1% | -3.27% |
| Cn1cc(C(=O)CC2CCCN2C(=O)c2cncc3ccccc23)cn1 (configuration not stated) | -2.2% | 6.33% | -4.89% | 2.04% | 0.718% | 4.95% | 5.66% | 14.6% | 5.21% | 12.7% | -15% |
| CCOCC(O)CN1CCN(C(=O)c2ccnc(N(C)C)c2)CC1 (configuration not stated) | -2.11% | 2.7% | -5.93% | 13.5% | 5.99% | 1.43% | 0% | -4.49% | 1.59% | 7.32% | -3.55% |
| CCN1CCN(c2ccc(F)cc2C(C)NCc2ccncc2)CC1 (configuration not stated) | -5.73% | 0% | -10.3% | -1.77% | -2.25% | -3.72% | 9.7% | 6.08% | 3.23% | 6.17% | -0.559% |
| O=C(CCO)N1CCOC2(CCCN(C(=O)c3ccco3)C2)C1 (configuration not stated) | 2.21% | -5.2% | 0.24% | 19.9% | 4.82% | 4.14% | 11.3% | -33.1% | -12.9% | -13.6% | 0.942% |
| Cc1ccc(N2CC3(COCCN(Cc4nccs4)C3)OCC2=O)s1 (configuration not stated) | 4.24% | 7.79% | -1.49% | -11.2% | -7.59% | 9.68% | 17.8% | 8.7% | 3.17% | 8.97% | -11.1% |
| CNC(=O)N1CC[C@H]2N(C)CC[C@@]2(C(=O)Nc2ccccc2)CC1 | -3.9% | 5.41% | -2.05% | 1.61% | 5.08% | 4.17% | 2.45% | 11.5% | 1.98% | 6.1% | -1.69% |
| CCCOCCN1CCC2(CC1)CC(c1ccccc1)C(=O)N2C (configuration not stated) | 6.56% | 5.33% | -0.289% | -1.03% | -9.45% | -4.69% | 18.8% | 48.6% | -2.73% | 1.24% | -5.61% |
| Cn1cc(C(=O)NCc2cn3c(n2)CN(Cc2ccccn2)CC3)cn1 | -7.16% | 2.7% | 4.33% | -3.43% | 2.73% | 2.08% | -0.254% | -6.36% | 6.93% | 8.54% | -1.37% |
| Cc1cccc(CN2C[C@H]3OC(=O)N(CCCN4CCOCC4)[C@H]3C2)n1 | -5.71% | 5.33% | 0.534% | 17% | 0.682% | 2.08% | 11.9% | 2.81% | 10.4% | 16.1% | -8.08% |
| Cc1cc(CN2CCc3nn(C)c(=O)cc3C2)on1 | -2.46% | 12.5% | -228% | -1.88% | -0.0972% | 4.86% | 6.84% | -5.36% | -3.16% | -7.69% | -2.45% |
| Cc1noc(C)c1CN1CC[C@H]2OCC[C@@H](C(=O)NCC3CC3)[C@@H]2C1 | -4.39% | 2.67% | 1.83% | 6.75% | -1.54% | -25.3% | 8.21% | -17.4% | 0% | 12.5% | -5.06% |
| CS(=O)(=O)N1CCCN(C(=O)c2ccc(Cn3ccccc3=O)o2)CC1 | 0.345% | 10.8% | -1.54% | -9.12% | -8.45% | 2.77% | 5.03% | 12.3% | 6.93% | 15.8% | -7.1% |
| O=C(NCC1CCN(Cc2ccsc2)CC1)NC1CC1 | 1.05% | 7.79% | 2.27% | -0.902% | -5.62% | 14.8% | 17.2% | 10.3% | 2.12% | 6.41% | -5.17% |
